In PubChem BioAssay (NCATS):
Inconclusive results are not listed. Activity calls are given as the source filed them. Calls follow the shape of the dose curve; as a rule, active = well fitted inhibition curve with a large enough effect; inconclusive = small, poorly fitted or top-dose-only effect; inactive = flat fitted curve, though single readings scatter.

Tests used:
Assay in all cases: qHTS profiling for inhibitors of Plasmodium falciparum proliferation (AID 504749); also: nearly all actives have a fitted effect of over 60% in size
Details in all cases: P. falciparum in erythrocytes, SYBR Green DNA, 72 h; series mostly up to 28.7 µM
[1] = system: CP262
In short: (§1)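 Three-day growth assay of blood-stage parasites in erythrocytes (0.3% parasitemia, 2.5% hematocrit) at 37 C, 5% CO2, quantified by SYBR Green DNA staining after overnight detergent lysis.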

[2] = system: CP265
In short: as §1

[3] = system: CP266
In short: as §1

[4] = system: CP268
In short: as §1

[5] = system: CP286
In short: as §1

[6] = system: CP297
In short: as §1

[7] = system: CP305
In short: as §1

[8] = system: CP315
In short: as §1

[9] = system: CP335
In short: as §1

[10] = system: DFO2036
In short: as §1

[11] = system: DIV17
In short: as §1

[12] = system: DIV30
In short: as §1

[13] = system: Dd2
In short: as §1

[14] = system: ECU
In short: as §1

[15] = system: FAB9
In short: as §1

[16] = system: CP269
In short: as §1

[17] = system: CP291
In short: as §1

[18] = system: CP325
In short: as §1

[19] = system: CP329
In short: as §1

[20] = system: DIV14
In short: as §1

Measured: Potency
Potency is read from the fitted curve at half-maximal effect.

CC(C)COC(=O)c1ccc(N)cc1
inactive: [1] | [2] | [3] | [4] | [5] | [6] | [7] | [8] | [9] | [10] | [11] | [12] | [13] | [14] | [15]

COc1cc2c(cc1OC)C(C(C(=O)N(CCc1ccc(OC)c(OC)c1OC)CCc1ccc(OC)c(OC)c1OC)c1ccccc1)=NCC2 (stereo not given)
inactive: [10]
active: [1] 9.53 µM | [2] 7.94 µM | [4] 13.5 µM | [16] 6.75 µM | [5] 7.94 µM | [17] 15.1 µM | [6] 3.38 µM | [7] 15.1 µM | [8] 13.5 µM | [18] 16.9 µM | [19] 13.5 µM | [9] 5.36 µM | [20] 1.35 µM | [11] 1.35 µM | [12] 1.35 µM | [13] 3.98 µM | [14] 2.24 µM | [15] 11.2 µM

CCN1CCN(c2cc3c(cc2F)c(=O)c(C(=O)O)cn3C2CC2)CC1
inactive: [1] | [2] | [3] | [4] | [16] | [17] | [6] | [8] | [18] | [19] | [10] | [20] | [11] | [12] | [13] | [14]

CC(O)(P(=O)(O)O)P(=O)(O)O
inactive: [1] | [2] | [3] | [16] | [5] | [8] | [19] | [9] | [10] | [12] | [13] | [14] | [15]

CCCCOc1ccc(OCCCN2CCOCC2)cc1
inactive: [1] | [2] | [3] | [4] | [16] | [5] | [17] | [6] | [7] | [8] | [18] | [19] | [10] | [20] | [11] | [12] | [13] | [14] | [15]

C[C@@H](CN(C)C)CN1c2ccccc2Sc2ccccc21
inactive: [1] | [2] | [3] | [5] | [17] | [6] | [7] | [8] | [18] | [9] | [10] | [14] | [15]

CCCCC(CC)CN=C(N)NC(N)=NCCCCCCN=C(N)NC(N)=NCC(CC)CCCC (stereo not given)
active: [1] 1.07 µM | [2] 3.55 µM | [4] 1.69 µM | [16] 1.51 µM | [5] 0.631 µM | [17] 1.69 µM | [6] 3.38 µM | [7] 1.69 µM | [8] 1.35 µM | [18] 1.2 µM | [19] 1.51 µM | [9] 1.51 µM | [10] 3.16 µM | [20] 1.35 µM | [11] 1.2 µM | [12] 1.2 µM | [13] 2 µM | [14] 1.12 µM | [15] 1.78 µM

Oc1ccc(Cl)cc1Sc1cc(Cl)ccc1O
inactive: [1] | [2] | [3] | [4] | [16] | [5] | [17] | [7] | [8] | [18] | [19] | [10] | [13] | [15]

COc1ccc(/C=C/C(=O)c2ccc(OC)cc2OC)cc1
active: [1] 5.36 µM | [2] 5.01 µM | [3] 7.57 µM | [4] 13.5 µM | [16] 9.53 µM | [5] 10 µM | [17] 8.49 µM | [6] 8.49 µM | [7] 6.01 µM | [18] 12 µM | [9] 6.75 µM | [10] 7.94 µM | [20] 10.7 µM | [11] 16.9 µM | [12] 12 µM | [13] 7.08 µM | [14] 8.91 µM | [15] 8.91 µM

NC(CO)(CO)CO
inactive: [1] | [2] | [3] | [4] | [16] | [5] | [17] | [7] | [8] | [18] | [19] | [9] | [10] | [20] | [11] | [12] | [13] | [14] | [15]

CC(Cc1cccc(C(F)(F)F)c1)NCCOC(=O)c1ccccc1 (stereo not given)
inactive: [1] | [2] | [3] | [4] | [16] | [5] | [17] | [7] | [8] | [18] | [19] | [9] | [10] | [12] | [14] | [15]

C[C@H](O)C(=O)Nc1c(I)c(C(=O)NC(CO)CO)c(I)c(C(=O)NC(CO)CO)c1I
inactive: [1] | [2] | [3] | [4] | [16] | [5] | [17] | [6] | [7] | [18] | [19] | [9] | [10] | [20] | [11] | [12] | [13] | [14] | [15]

Oc1c(Cl)cc(Cl)cc1Sc1cc(Cl)cc(Cl)c1O
inactive: [1] | [2] | [3] | [4] | [16] | [5] | [17] | [7] | [8] | [18] | [19] | [9] | [10] | [20] | [11] | [12] | [13] | [14] | [15]

Cc1ccnc(NS(=O)(=O)c2ccc(N)cc2)n1
inactive: [1] | [2] | [3] | [4] | [16] | [5] | [17] | [6] | [7] | [18] | [19] | [9] | [10] | [20] | [11] | [12] | [13] | [14] | [15]

CC(C)(Oc1ccc(Cl)cc1)C(=O)O
inactive: [1] | [2] | [3] | [4] | [16] | [5] | [6] | [8] | [18] | [19] | [10] | [20] | [11] | [12] | [13] | [14] | [15]

N[C@H](Cc1c[nH]c2ccccc12)C(=O)O
inactive: [1] | [2] | [3] | [4] | [16] | [5] | [17] | [6] | [7] | [8] | [18] | [19] | [10] | [20] | [11] | [12] | [14] | [15]

CCN(CC)C(=O)N1CCN(C)CC1
inactive: [1] | [2] | [4] | [16] | [5] | [17] | [6] | [7] | [8] | [18] | [19] | [9] | [10] | [20] | [11] | [12] | [13] | [14] | [15]

Cc1ccc(C(=O)C(C)CN2CCCCC2)cc1 (stereo not given)
inactive: [1] | [3] | [4] | [5] | [17] | [6] | [7] | [8] | [18] | [19] | [10] | [20] | [13] | [15]
active: [2] 10 µM

CCCCCCCCCCCCCCCCCC(=O)OCC(O)CO (stereo not given)
inactive: [1] | [2] | [3] | [4] | [16] | [5] | [17] | [6] | [7] | [8] | [18] | [19] | [10] | [20] | [11] | [13] | [14] | [15]

CN1CCN(CCCN2c3ccccc3Sc3ccc(S(=O)(=O)N(C)C)cc32)CC1
inactive: [1] | [3] | [8] | [19]
active: [2] 3.55 µM | [20] 4.55 µM | [12] 7.21 µM | [13] 3.55 µM | [14] 4.47 µM

N[C@H](CO)C(=O)O
inactive: [1] | [2] | [3] | [16] | [5] | [17] | [6] | [7] | [8] | [18] | [19] | [9] | [10] | [20] | [11] | [12] | [13] | [14] | [15]

Cc1ccc(O)c2ncccc12
inactive: [1] | [2] | [3] | [4] | [16] | [17] | [6] | [7] | [8] | [18] | [19] | [12] | [15]

CC(C)NC[C@@H](O)COc1cccc2ccccc12
active: [2] 10 µM | [20] 13.5 µM | [11] 9.53 µM | [13] 12.6 µM
inactive: [1] | [3] | [4] | [6] | [8] | [18] | [15]

CCN(CC)CCOC(=O)C(c1ccccc1)C1CCCCC1 (stereo not given)
active: [20] 5.36 µM | [13] 11.2 µM
inactive: [1] | [2] | [3] | [16] | [5] | [6] | [7] | [8] | [18] | [9] | [10] | [12] | [15]

CN(C)C(=S)SC(=S)N(C)C
inactive: [1] | [3]
active: [16] 10.7 µM | [5] 11.2 µM | [7] 15.1 µM | [18] 15.1 µM | [9] 8.49 µM | [10] 10 µM | [20] 13.5 µM | [12] 12 µM | [13] 7.08 µM | [14] 1.12 µM

COC(=O)[C@H]1[C@H]2C[C@H]3c4[nH]c5ccccc5c4CCN3C[C@H]2CC[C@@H]1O
inactive: [1] | [3] | [4] | [16] | [17] | [6] | [7] | [8] | [18] | [19] | [9] | [20] | [11] | [12]

CO/N=C1\CN(c2nc3c(cc2F)c(=O)c(C(=O)O)cn3C2CC2)CC1CN (stereo not given)
active: [4] 12 µM | [16] 5.36 µM | [5] 7.94 µM | [9] 6.75 µM | [13] 10 µM
inactive: [1]

COc1cccc(CCc2ccccc2OCC(CN(C)C)OC(=O)CCC(=O)O)c1 (stereo not given)
active: [1] 12 µM | [2] 7.08 µM | [4] 7.57 µM | [16] 6.75 µM | [5] 5.62 µM | [17] 12 µM | [6] 3.38 µM | [7] 7.57 µM | [8] 15.1 µM | [19] 12 µM | [9] 3.79 µM | [10] 11.2 µM | [20] 2.13 µM | [11] 2.39 µM | [12] 6.75 µM | [13] 1.41 µM | [14] 4.47 µM

O=C(OCCOCCO)c1ccccc1Nc1cccc(C(F)(F)F)c1
inactive: [1] | [2] | [4] | [16] | [5] | [17] | [6] | [7] | [8] | [18] | [19] | [9] | [10] | [20] | [11] | [12] | [13] | [14] | [15]

COc1cc2c(cc1OC)C(=O)C(CC1CCN(Cc3ccccc3)CC1)C2 (stereo not given)
inactive: [1] | [3] | [4] | [16] | [5] | [17] | [6] | [7] | [8] | [18] | [19] | [9] | [10] | [12] | [14] | [15]
active: [20] 10.7 µM | [13] 8.91 µM

O=C(CCCN1CCC(O)(c2ccc(Br)cc2)CC1)c1ccc(F)cc1
inactive: [1] | [3] | [6] | [10] | [14] | [15]
active: [20] 5.73 µM | [11] 6.42 µM | [13] 3.55 µM

O=C1OCCN1/N=C/c1ccc([N+](=O)[O-])o1
inactive: [1] | [3] | [16] | [6] | [8] | [18] | [19]
active: [13] 11.2 µM
